# Screening data (PubChem)
# Only some compounds are listed: those with a hit (about 1.4% of all), similar ones and a draw of the others.
# SSB-PriA inh: blocks PriA binding to SSB C-terminal tail; hit rate 0.6% among 430,000; inhibition, % at 33 µM; AlphaScreen SSBct-PriA binding, biotinylated peptide; AID 1272365; in the data active means inhibition mostly above about 37%, no sharp cut-off; inactive means mostly below about 20%;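 further: plate controls were negative control peptide for no effect and reference peptide for full effect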
# FadD28 binding: inhibitors of Mycobacterium tuberculosis FadD28 bisubstrate binding | inhibition, % at 12.5 µM | hit rate 0.22% among 360,000 | FadD28 bisubstrate probe binding, fluorescence polarization; in the data active means inhibition above about 8.5%, passing the limit was not always enough; inconclusive means no clear call, values can overlap the other calls
# PrP UTR inh: suppresses PrP 5' UTR mRNA reporter expression. cell-based PrP 5' UTR mRNA reporter, plate reader. inhibition, % (concentration not given with the values). hit rate 0.35% among 340,000; in the data active means inhibition above about 52%; further: 0 = median of the neutral control wells
# PrPC TRFRET: inhibitors of human cell surface prion protein PrPC; P04156; TR-FRET read-out; inhibition, % at 13.8 µM; hit rate 0.43% among 370,000; AID 720596; in the data active means inhibition above about 24%; further: 0% = median of the test wells and 100% = reference compound wells
# BH1578 lux ind: quorum light induction in luxS cqsA deficient V. cholerae | V. cholerae BH1578 lux reporter, luminescence, 6 h | activation, % at 18.7 µM | hit rate 0.16% among 350,000; in the data active means activation mostly above about 9.7%, no sharp cut-off; inconclusive means no clear call, values can overlap the other calls; inactive means mostly below about 3.7%
# Numbers without * were called inactive; i = inactive; ? = inconclusive; · = no result shown; + = active, no number; ! = not confirmed by another sample.
SMILES,SSB-PriA inh,FadD28 binding,PrP UTR inh,PrPC TRFRET,BH1578 lux ind
Nc1ccc(CC(N)c2csc(Nc3ncccn3)n2)cc1 (stereo unspecified),·,-9.5,·,20.9,-0.7
COc1ccc(-c2cnc(SCC(=O)Nc3nc(C)cs3)n2Cc2ccco2)cc1,30.0*,·,·,·,·
N#Cc1nc(-c2ccccc2F)oc1N1CCCCCC1,86.2*,·,·,·,·
CC(=O)c1ccc2c(c1)C1C=CCC1C(c1ccncc1)N2 (stereo unspecified),10.4,-0.9,-19.8,-3.6,0.9
O=S(=O)(NCCCN1CCOCC1)c1cccc2cnccc12,3.0,·,·,·,·
Cc1cccc2sc(NC(=O)c3ccccc3Cl)nc12,-8.0,·,·,·,·
Cc1ccc(C)c2sc(N(CCCn3ccnc3)C(=O)Cc3ccc(F)cc3)nc12,33.0*,·,·,·,·
COc1ccc(C)cc1NS(=O)(=O)c1ccc(-c2cnc(C3CC3)o2)cc1,-12.5,-1.7,75.5*,22.7,-0.2
Cc1ccc(S(=O)(=O)N2CCCC(c3nnc(CC(C)(C)C)o3)C2)cc1C (stereo unspecified),-6.0,·,·,·,·
Cc1ccccc1-n1ncc2c([N+](=O)[O-])cc([N+](=O)[O-])cc21,63.9*,-5.4,-24.0,-20.6,i
COc1ccccc1NC(=O)Nc1nnc(CC(=O)Nc2ccccc2C)s1,-12.2,-5.9,76.5*,4.8,i
COC(=O)c1ccc(NC(=O)C(=O)NCC(c2ccc3c(c2)CCO3)N(C)C)cc1 (stereo unspecified),2.0,·,·,·,·
COc1ccc(C(=O)Cn2cnc3c(nnn3-c3ccc(C)c(C)c3)c2=O)cc1,-13.0,·,·,·,·
COC1=CC(=O)CC(C)C12Oc1cc(OC)cc(OC)c1C2=O (stereo unspecified),-8.3,3.0,-0.1,0.2,-0.3
CS(=O)(=O)c1ccc(C(=O)N(CCCn2ccnc2)c2nc3ccccc3s2)cc1,-1.0,·,·,·,·
CN(C)c1ccc(CCNC(=O)c2cccc(Cl)c2)cc1,8.0,·,·,·,·
Cc1cccc(C=NNC(=O)c2ccc(NC(=O)c3ccccc3Cl)cc2)n1,-1.7,·,·,·,·
Brc1nc(-c2ccccn2)n[nH]1,142.0*,·,·,·,·
O=C(c1ccccc1Cl)N1CCN(c2ccc(-c3ccccn3)nn2)CC1,147.0*,·,·,·,·
O=C(NCCc1ccoc1)C(=O)NC1CC1,-18.0,·,·,·,·
CCCCCc1cc(=O)oc2c(C(CCN(CC)CC)c3ccc(N(C)C)cc3)c(OC)cc(OC)c12 (stereo unspecified),67.0*,-2.1,2.4,-17.2,0.0
Cc1cccc(C(=O)NNC(=O)c2ccc(Cl)cc2)c1O,2.1,-0.5,-45.3,4.2,50.0*
CCc1nnc(NC(=O)c2cc(Cl)ccn2)s1,81.2*,-0.7,-4.6,7.9,-8.8
CC(C)(C)c1csc(CN2CCN(S(=O)(=O)c3ccc(F)cc3)CC2)n1,-3.0,·,·,·,·
Cc1[nH]n(-c2ncc(-c3ccccc3)s2)c(=O)c1C(c1ccc(Cl)cc1)C(C#N)C#N (stereo unspecified),18.7,8.6*,-8.2,-12.1,-0.2
SMILES,SSB-PriA inh,FadD28 binding,PrP UTR inh,PrPC TRFRET,BH1578 lux ind
O=C(CSCc1ccccc1)NCCn1ccnc1-c1ncccn1,42.0*,·,·,·,·
C[n+]1c2ccccc2nc2ccc(NCCO)cc21,21.3,43.6*,-10.3,-98.5,-0.4
O=C(c1cn(-c2ccccc2)nc1-c1cccs1)N1CCN(c2ccccc2)CC1,9.6,-2.7,-7.0,·,-0.3
CC(=O)c1cccc(NC(=S)NC2CCCCCCC2)c1,-3.9,14.1*,-5.9,5.0,-2.5
O=C(NCc1ccc(F)cc1)c1cnn2ccccc12,104.2*,-2.9,-92.6,-6.6,-0.1
Cc1ccccc1Cn1cnc2c(cnn2CCNC(=O)C2(c3ccc(Cl)cc3)CCCC2)c1=O,4.0,·,·,·,·
CC(=O)Nc1ccc(S(=O)(=O)N2CCS[C@H]2c2ccco2)cc1,-6.0,·,·,·,·
CC(=NNC(=O)c1cc2ccccc2cc1O)c1cccs1,-8.9,·,·,·,·
COc1ccccc1C(=O)N1CCC(S(C)(=O)=O)CC1,6.0,·,·,·,·
NNc1nc(Nc2ccccc2)nc(N2CCCCC2)n1,7.2,-0.2,-26.4,9.9,-1.8
COc1cc2nc(C3CCC3)nc(N3CCN(c4ccccc4OC)CC3)c2cc1OC,39.1*,-2.9,-6.0,10.7,-0.4
COc1ccc2c(c1)C(=NNc1ccc(C(=O)O)cc1)c1cc(OC)ccc1-2,4.7,?,-22.2,-3.5,i
Cc1c(Cl)ccc2sc(N(Cc3ccccc3)C(=O)c3ccn(C)n3)nc12,-5.0,·,·,·,·
O=C(c1ccco1)N(CCCn1ccnc1)c1nc2c(F)cccc2s1,71.8*,·,·,·,·
O=C(COC(=O)/C=C/c1ccc(OC(F)F)cc1)NC1CCCCCCC1,2.8,1.1,-13.3,-5.0,-17.1
COc1ccc(Cl)cc1NC(=O)NCCCn1nc(-c2ccc(C)cc2)ccc1=O,-5.0,·,·,·,·
Cc1cccc(NC(=O)Cn2c(=O)n3nc(CCn4nc(C)cc4C)nc3c3ccccc32)c1,-5.0,9.0*,-5.9,4.2,-0.2
N#Cc1cnc(N)s1,-10.0,·,·,·,·
CCOc1ccccc1C1C(C#N)=C(N)Oc2n[nH]c(CC)c21 (stereo unspecified),-3.3,2.5,1.3,-2.4,-1.7
COc1ccc(C=NN2CCOCC2)cc1COc1ccc(F)cc1,13.2,·,·,·,·
O=C(NCCN1CCOCC1)c1ccc([N+](=O)[O-])cc1[N+](=O)[O-],-9.8,-3.4,-2.8,-59.2,i
COc1ccccc1-n1cc(-c2ccccc2)c2c(=S)nc[nH]c21,41.4*,-2.9,-0.5,-2.1,-0.4
CC(C)CNS(=O)(=O)c1ccc2nc(NC(=O)c3ccccc3Cl)sc2c1,41.0*,·,·,·,·
COCCCn1c(=NC(C)=O)c(C#N)cc2c(=O)n3cccc(C)c3nc21,-7.2,0.4,·,3.5,i
Cc1ccnc(Nc2ccc(NCCNC(=O)c3ccc(Br)o3)nn2)c1,62.0*,·,·,·,·
SMILES,SSB-PriA inh,FadD28 binding,PrP UTR inh,PrPC TRFRET,BH1578 lux ind
COc1ccccc1NC(=O)c1ccn(C)n1,2.0,·,·,·,·
CC(C)(c1cc(Br)c(O)c(Br)c1)c1cc(Br)c(O)c(Br)c1,-7.0,20.1*,0.3,-2.9,-0.3
COCCCn1c(NS(=O)(=O)c2ccccc2)c(S(=O)(=O)c2ccc(C)cc2)c2nc3ccccc3nc21,72.4*,·,·,·,·
COc1ccccc1NC(=O)c1nn(-c2ccccc2)ccc1=O,-1.0,-1.6,-19.4,-3.2,-7.1
O=C(c1ccccc1)N1CCCc2cc(NS(=O)(=O)CCOc3ccccc3)ccc21,35.0*,·,·,·,·
COc1ccc(CSc2nccn3nc(-c4cccs4)cc23)cc1,-12.0,·,·,·,·
Cn1c(NC(=O)CCc2ccccc2)cc(=O)n(C)c1=O,46.0*,-4.1,-73.9,3.9,-0.2
COC(=O)c1ccc(C(=O)Nc2nnc(-c3cc(C)n(C)n3)o2)cc1,95.0*,·,·,·,·
O=C(Oc1c(CN2CCOCC2)cc(Cl)c2cccnc12)c1ccc(F)cc1,87.7*,-4.4,-13.1,0.9,i
O=C1NC(=S)S/C1=C\C=C\c1ccc([N+](=O)[O-])o1,14.8,13.8*,-6.6,-8.7,13.7
COc1ccc(S(=O)(=O)N2CCN(c3ccc4nnc(C)n4n3)CC2)cc1OC,-22.0,·,·,·,·
N#Cc1ccc(COCC2CCN(C(=O)Nc3cccc(Cl)c3)CC2)cc1,-11.0,·,·,·,·
Cn1c(-c2ccc(Cl)cc2)cnc1SCC(=O)NCc1ccco1,-11.0,·,·,·,·
COc1ccc(-c2cc(C(=O)NN=Cc3ccc(-c4ccccc4)cc3)[nH]n2)cc1,·,·,·,5.2,·
O=S(=O)(C1CCCCC1)N1CCN(CCn2ccnc2)CC1,-4.0,·,·,·,·
O=S(=O)(NCCCn1ccnc1)c1cccc2cnccc12,41.0*,·,·,·,·
Cc1ccc2c(c1)c(-c1ccccc1)c(-c1ccccc1)n2CC(O)CNC1CCCC1 (stereo unspecified),61.0*,·,·,·,·
COc1cccc(NC(=O)Cn2c(=O)oc3ccccc32)c1,-30.1,38.9*,5.9,-4.3,-2.7
CCCCCCCCCCCCCCC(O)C[N+](C)(CCO)CCO (stereo unspecified),-15.4,16.8*,-0.7,3.2,i
